Bioassay records as filed in PubChem BioAssay.
In the library only some 12% were active in any assay of this set; here they are far more common.
BAZ2B block = BAZ2B (human) inhibition; AlphaScreen BAZ2B-H3K14Ac peptide displacement; Q9UIF8; Potency, µM (titrated, usually from 114 µM), inactives show top-dose activity change, negative = inhibition, most hits filed as inhibitors; actives 4.4% (n = 360,000); note: % is set by controls: 0 for no effect and ±100 for the full control effect; nearly all actives have a fitted effect of over 60% in size
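In this displacement format the biotinylated H3(5-23) peptide acetylated at Lys14 serves as ligand at 50 nM, with BAZ2B at 50 nM in PBS pH 7.4 containing 0.01% Tween-20. Donor and acceptor beads are 10 ug/mL final.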
JMJD2A Tudor inh = inhibitors of human JMJD2A Tudor domain | AlphaScreen JMJD2A-Tudor / H3K4me3 peptide binding | AID 504339 | actives 4.4% (n = 390,000) | Potency, µM (highest dose often 114 µM), for inactives: top-dose activity change, negative = inhibition, usual class: inhibitors; note: % is set by controls: 0 for no effect and ±100 for the full control effect; nearly all actives have a fitted effect of over 50% in size
Sfp PPTase inh = blocks B. subtilis Sfp PPTase activity. Biochemical Sfp PPTase activity, qHTS. Potency, µM, inactives show largest response in the series, negative = inhibition, actives largely listed as inhibitors. actives 3.5% (n = 310,000);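 note: the enzyme is Sfp with the accession as filed and its product quenches rhodamine fluorescence; 0% = enzyme reaction without inhibitor and -100% = no enzyme wells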
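After 15 min at room temperature with compound, 15 nM Sfp received 5 uM rhodamine-CoA plus 12.5 uM BHQ-2-ybbR (50 mM Hepes pH 7.6, 10 mM MgCl2). Rate came from the fluorescence difference over 30 min, ex 525/em 598 nm.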
HP1b chromo inh = blocks HP1-beta chromodomain binding to methylated histone tails | Potency, µM (top dose mostly 114 µM), for the others: at the highest dose activity change, negative = inhibition, actives largely listed as inhibitors | actives 0.56% (n = 390,000) | P83916 | AlphaScreen HP1-beta / biotin-H3K9me3 peptide binding; note: nearly all actives have a fitted effect of over 70% in size
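AlphaScreen: HP1-beta (50 nM) preformed 30 min with biotin-H3(1-18)K9me3 peptide (50 nM) in PBS pH 7.4, 0.01% Tween-20. Compound added for 30 min at RT, then streptavidin donor/nickel chelate acceptor beads (10 ug/mL) for 30 min.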
L3MBTL1 inh = L3MBTL1 (human) inhibition; Q9Y468; AlphaScreen L3MBTL1–H3K9me1 peptide binding; Potency, µM (highest dose often 57.1 µM), inactives show top-dose activity, negative = inhibition, actives largely listed as inhibitors; actives 0.66% (n = 230,000); note: % is set by controls: 0 for no effect and ±100 for the full control effect; nearly all actives have a fitted effect of over 60% in size
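First, the protein-peptide complex forms for 30 min at room temperature (L3MBTL1 50 nM, biotinylated H3K9me1 peptide 75 nM). Next, compounds are pin-transferred and incubated 30 min. Finally, AlphaScreen beads are added and read after 30 min.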
G9a inh = blocks human histone lysine methyltransferase G9a; Q96KQ7; G9a H3K9 monomethylation, AlphaScreen, 2 h; Potency, µM (doses to about 102 µM), inactives show at the highest dose activity, negative = inhibition, usual class: inhibitors; actives 8.8% (n = 350,000); note: % is set by controls: 0 for no effect and ±100 for the full control effect; nearly all actives have a fitted effect of over 75% in size
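Using a bead-based AlphaScreen, monomethylated H3K9 product from 2 h room-temperature reactions (G9a 20 nM, peptide 500 nM, SAM 20 uM) was detected with 0.5 ug/mL rabbit anti-H3K9me1 antibody.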
The depositor's hits bear a star; ? = inconclusive; nt = no result shown; [ ] = dose if it differs, or a comment. Calls come from the whole dose curve; as a rule, active = well fitted curve in the direction sought with a large enough effect; inconclusive = small, poorly fitted or top-dose-only effect, or another doubt; inactive = no such curve, though single readings can be large; an effect the other way counts as inactive or inconclusive. Potency is the fitted concentration of half-maximal effect.

SMILES	BAZ2B block	JMJD2A Tudor inh	Sfp PPTase inh	HP1b chromo inh	L3MBTL1 inh	G9a inh
CN(C(=O)CC1C(=O)NCCN1Cc1ccc(F)c(F)c1)C1CCCCC1 (stereo unspecified)	-15.0%	-8.1%	3.0%	17.9%	nt	44.7µM*
O=C(O)c1cccc(-n2c(O)c(C=C3N=c4ccccc4=N3)sc2=S)c1	-37.2%	?	4.1%	-15.9%	-24.7%	50.1µM*
CC(=O)c1ccc(NC(=O)/C(=C\c2cccs2)NC(=O)c2ccco2)cc1	-18.8%	-2.5%	4.2%	29.1%	1.6%	?
Cc1cc2c(NC(=O)Nc3ccc(F)cc3)cccc2nn1	-18.1%	-1.4%	35.5µM*	41.6%	-1.5%	50.1µM*
NC(=O)C1CCN(Cc2nc3ccccc3c(=O)[nH]2)CC1	-35.2%	3.16µM*	0.2%	6.3%	nt	?
O=C(NC(=S)Nc1ccc(N2CCOCC2)cc1)c1ccccc1	?	?	-25.9%	?	-14.0%	4.47µM*
COc1ccccc1NC(=O)Cn1c(C)nc2c(sc(=S)n2Cc2ccco2)c1=O	-14.8%[57.1 µM]	-6.8%	-17.6%	43.6%	nt	19.9%
Cc1ccsc1/C=C/C1=Cc2c(sc(NC(=O)CSc3n[nH]c(N)n3)c2C#N)C(C)(C)C1	?	?	39.8µM*	-20.3%	nt	35.5µM*
O=C(CCC(=O)N1Cc2ccccc2Oc2ncccc21)NCc1cccc(Cl)c1	8.4%[57.1 µM]	-10.4%	nt	26.8%	nt	-16.6%[59 µM]
O=C(c1nnsc1S(=O)c1ccc(Cl)cc1)N1CCOCC1 (stereo unspecified)	-1.5%	7.08µM*	56.2µM*	?	-20.6%	31.6µM*
C/C(=N\NS(=O)(=O)c1cccc([N+](=O)[O-])c1)c1cccnc1	-21.7%	7.6%	?	20.0%	-2.2%	31.6µM*
COc1ccc(N/N=C(/C(C)=O)N2CCCc3ccccc32)cc1	?	35.5µM*	-23.1%	?	-17.8%	nt
COc1ccccc1C(=O)Nc1ccc(N2CCN(Cc3ccccc3)CC2)cc1	44.7µM*	?	6.1%	?	-6.2%	?
CCCCn1c(N)c(N(CCC(C)C)C(=O)C(C)N2C(=O)c3ccccc3C2=O)c(=O)[nH]c1=O (stereo unspecified)	9.1%	-4.7%	nt	14.3%	-2.0%	12.6µM*
Cc1ccc(C2C(C#N)=C(N)OC3=C2C(=O)CCC3)s1 (stereo unspecified)	-7.5%	-10.5%	21.6%	44.6%	3.9%	0.7%
CC(C)OC(=O)/C(=C/c1ccco1)c1ccccc1	22.2%	4.6%	44.7µM*	-1.2%	10.3%	nt
COc1ccc(NC(=O)Nc2ccc(F)cc2)c(C)c1	-21.1%	-24.5%	10.2%	-6.4%	1.7%	-11.8%
O=C(NN1CCOCC1)c1ccccc1F	-0.2%	-11.0%	6.8%	28.8%	nt	nt
CC(=O)Nc1ccc(S(=O)(=O)N2CCCc3ccccc32)cc1	1.4%	-16.0%	11.3%	22.0%	-0.2%	0.0%[12.7 µM]
C(=N\Nc1nc(-c2ccccc2)cs1)/c1ccncc1	?	?	?	-4.8%	-7.7%	50.1µM*
C/C(=N\NC(=O)c1cc(-c2cccs2)nc2ccccc12)c1ccccn1	5.62µM*	28.2µM*	24.5%	31.5%	28.2µM*	-8.7%
CCOC(=O)C1=C(CS(=O)(=O)c2ccc(Br)cc2)NC(=O)NC1c1ccccc1 (stereo unspecified)	-12.5%	-17.9%	nt	30.5%	nt	-18.1%[59 µM]
C/C(=N\NC(=O)C1COc2ccccc2O1)c1ccccn1 (stereo unspecified)	25.1µM*	50.1µM*	21.7%	30.8%	?	15.5%[59 µM]
O/N=C/c1cccnc1Sc1ccccc1	2.1%	-15.0%[11.4 µM]	26.1%	23.2%	-5.6%	7.2%
COC(=O)c1ccccc1NC(=O)c1ccco1	8.3%	-4.5%	-9.5%	22.6%	15.9%	-3.1%
SMILES	BAZ2B block	JMJD2A Tudor inh	Sfp PPTase inh	HP1b chromo inh	L3MBTL1 inh	G9a inh
COc1ccccc1C(=O)Nc1cc2c(cc1C(=O)O)OCCCO2	7.4%	-12.0%	31.1%	15.6%	nt	2.4%[59 µM]
CCN(CC)CCNCc1ccc(Br)cc1OCC(=O)NCc1ccccc1	-38.1%	-24.7%	19.7%	8.1%[57 µM]	0.7%	50.1µM*
COc1ccc(Cn2nnnc2C(c2ccccn2)N2CCN(c3ccc(O)cc3)CC2)cc1 (stereo unspecified)	nt	31.6µM*	nt	?	nt	nt
CC(C)(C)OC(=O)[C@H](CCCCN)NC(=O)c1nc[nH]c1C(=O)N[C@@H](CCCCN)C(=O)OC(C)(C)C	nt	50.1µM*	nt	46.4%	1.4%	nt
Cc1ccccc1CSCCNC(=O)CN(c1ccccc1)S(=O)(=O)N(C)C	-7.3%	44.7µM*	nt	4.8%	nt	8.3%[59 µM]
CCSC1=N/C(=C\c2cccnc2)C(=O)N1c1ccccc1	8.3%	21.4%	0.8%	75.1%	25.1%	16.8%
Cc1ccc(OCC(=O)N/N=C\c2c(C)[nH]n(-c3ccccc3)c2=O)c([N+](=O)[O-])c1	?	?	3.4%	9.4%	-0.7%	?
COc1ccccc1C(=O)Nc1nnc(SCC(=O)NCC2CCCO2)s1 (stereo unspecified)	-25.1%	-5.2%	10.8%	23.6%	nt	nt
C/C(=N\Nc1nc2ccccc2[nH]1)c1ccccn1	20µM*	nt	17.8%	nt	nt	6.2%
CN1C(=O)/C(=C/c2ccc(C(=O)Nc3ccc(O)cc3C(=O)O)cc2)SC1=S	22.4µM*	44.7µM*	?	44.7µM*	nt	14.2%[0.0925 µM]
O=S(=O)(Cc1ccccc1)NCCc1cccc(Cl)c1	0.0%	-3.4%	7.6%	29.3%	13.2%	-7.2%
CCNC(=O)Cc1ccc(S(=O)(=O)N2CCOCC2)s1	1.7%	-20.9%	nt	38.6%	-2.5%	-15.4%[59 µM]
Cc1ccccc1OCCCCn1c(CCNC(=O)C(C)(C)C)nc2ccccc21	?	-25.7%	nt	11.8%	nt	-3.4%[59 µM]
S=c1c2c(nc3nc[nH]n13)CCC2	44.7µM*	6.31µM*	14.1µM*	26.0%	5.2%	nt
COc1cc(OC)c(NC(=O)c2nn(C)c3c2COc2ccccc2-3)cc1Cl	-9.4%	-9.3%	nt	146.2%	nt	2.24µM*
CNc1ccc(Br)cc(C(=O)/C=C/c2cccc(OC)c2OC)c1=O	39.8µM*	4.2%	12.6µM*	17.6%	?	8.91µM*
O=C(O)c1ccccc1/C=N/NC(=O)c1cc(-c2ccco2)nc2ccccc12	20µM*	50.1µM*	10µM*	?	?	14.1µM*
CC1CN(C(=O)COc2coc(CN3CCc4ccccc4C3)cc2=O)CC(C)O1 (stereo unspecified)	-3.9%	-0.7%	nt	38.2%	9.1%	44.7µM*
COc1ccc(CNC(=O)C2CCN(S(=O)(=O)c3cccc(C(F)(F)F)c3)CC2)cc1	8.7%	3.4%	nt	23.6%	3.1%	-29.8%
CCn1c(=O)n(CC)c2cc(N3CCCC3)c(NC(=O)c3ccc(C)c([N+](=O)[O-])c3)cc21	-32.3%	?	-24.4%	11.8%	nt	8.91µM*
